# This is part of a sample that, as a whole, favours compounds with a hit. Of some 83,000 tested, about 20% had one in any assay.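 The test compound was applied at a single concentration to cells in 96-well plates for 48 hours, and percent growth was recorded.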 Unmarked numbers belong to inactive results. Calls of active or inactive are those of the source. The calls were made as follows: active = growth percent below 10; inactive = the rest.
# What was measured:
# Assay in all cases: NCI-60 one-dose screen, 48 h (100 = growth as untreated, 0 = no growth, -100 = all killed)
# Conditions in all cases: 10 µM unless noted
# HCT-15 colon = test system: HCT-15 colon
# HT29 colon = test system: HT29 colon
# SNB-75 CNS = test system: SNB-75 CNS
# SNB-19 CNS = test system: SNB-19 CNS
# U251 CNS = test system: U251 CNS
# PC-3 prostate = test system: PC-3 prostate
# SK-MEL-5 melanoma = test system: SK-MEL-5 melanoma
# LOX IMVI melanoma = test system: LOX IMVI melanoma
# SK-MEL-28 melanoma = test system: SK-MEL-28 melanoma
Structure (SMILES),growth (HCT-15 colon),growth (HT29 colon),growth (SNB-75 CNS),growth (SNB-19 CNS),growth (U251 CNS),growth (PC-3 prostate),growth (SK-MEL-5 melanoma),growth (LOX IMVI melanoma),growth (SK-MEL-28 melanoma)
COc1cccc(-c2nn(-c3ccccc3)cc2-c2ccnc(NCCCNS(=O)(=O)c3ccc(Cl)cc3)c2)c1,34.4%,11.3%,71.2%,52.1%,35.5%,25.1%,30.8%,52.3%,
COc1ccc(C2NC(=O)Nc3ccccc32)c(OC)c1 (stereo not drawn),100%,108%,68.7%,99.1%,99.7%,82.2%,96%,103%,
CCCCCCCC(=O)SCC/C=C/[C@@H]1CC(=O)NCc2cccc(n2)CN(Cc2ccc(Cl)cc2)CC(=O)N[C@@H](C(C)C)C(=O)O1,20.7%,-2.23% (active),18.6%,15.3%,-48.2% (active),9.67% (active),-84.6% (active),-61.5% (active),
O=S(=O)(NCCNc1cc(-c2cn(-c3ccccc3)nc2-c2cccc(O)c2)ccn1)c1cccc(F)c1,5.71% (active),7.47% (active),48.1%,51.5%,32.3%,25.4%,26.9%,36.5%,
COc1ccc(-c2cc(-c3c(C)oc4cc5occc5c(OC)c4c3=O)nc(N)c2C#N)cc1OC,55.6%,67%,40.3%,64.3%,48.9%,62.6%,52.7%,50.2%,
COC(=O)CCCCCn1c2ccccc2c2c3c(c4c5ccccc5[nH]c4c21)C(=O)N(O)C3=O,44.1%,24%,92%,29.9%,10.2%,34.3%,33.1%,-65% (active),
O=S(=O)(NCCNc1cc(-c2cn(-c3ccccc3)nc2-c2cccc(O)c2)ccn1)c1ccc(Br)cc1,5.6% (active),4.7% (active),43.7%,41.3%,22.5%,15.6%,11.5%,20%,
COc1cc2c3c(c4c5ccccc5[nH]c4c2c(OC)c1OC)C(=O)N(O)C3=O,45.8%,52.1%,72.6%,54.5%,28%,43.8%,11.1%,26.3%,
COc1cccc(-c2nn(-c3ccccc3)cc2-c2ccnc(NCCCNS(=O)(=O)c3cccc(F)c3)c2)c1,21.9%,15.1%,55.4%,42.8%,27.5%,11.9%,-45.6% (active),27.5%,
CC(=O)O[C@@H]1CCN2C(=O)N(C)c3ccccc3[C@@H]2C1,103%,104%,89%,98.3%,102%,89.1%,104%,98.6%,
COC(=O)[C@]12CC[C@@H](C)[C@H](C)[C@@H]1C1=CC(=O)[C@@H]3[C@@]4(C)C[C@@H](OC(C)=O)[C@H](OC(C)=O)[C@@](C)(COC(C)=O)[C@@H]4C(=O)C[C@@]3(C)[C@]1(C)CC2,38.5%,40.4%,55.6%,57%,40.7%,2.41% (active),20%,50.8%,
COc1ccc2c(c1)c(-c1nc(-c3c[nH]c4ncccc34)cs1)cn2CCNC(=O)OC(C)(C)C,54.6%,71.3%,68.2%,93%,69.1%,31.8%,54.2%,71.9%,88.1%
Brc1ccc2c(c1)c(-c1nc(-c3c[nH]c4ncccc34)cs1)cn2CCCN1CCCCC1,-80% (active),-87.2% (active),67.6%,-68.3% (active),-84.2% (active),2.12% (active),-59.5% (active),-93.5% (active),-84.8% (active)
COc1cc(-c2cc3ncccc3c3[nH]c(=O)c4cccnc4c23)cc(OC)c1OC,30.6%,8% (active),-3.35% (active),53.7%,16.8%,13.2%,-5.2% (active),42.5%,68.2%
CSc1ccc(N(C)c2nc(C)nc3c2CCC3)cc1,7.62% (active),-9.35% (active),35.1%,38.1%,12.1%,20.1%,-38.2% (active),10.2%,
